Assay [1] has as its system Wnt5a (protein binding on small-molecule microarray). Put plainly: small molecules binding Wnt5a protein – biophysical, small-molecule microarray, 635/667 nm fluorescence, primary screen (AID 1142).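 Also: fluorescence read at 667 nm with signal to noise per printed feature.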 To be noted: 635 nm fluorescence, higher = more signal.
Assay [2] can be described thus: ATP-based viability of Huh7 replicon cells – cell-based, CellTiter-Glo luminescence, basal, 48 h, cytotoxicity control for HCV replication inhibitor project, primary screen (AID 1143).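 Also: Huh7 hepatoma cells carrying a hepatitis C replication reporter with no stimulus; test concentration not given here.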 As to conditions: higher = more signal, called active from +8 up or from −8 down. (In general: Replicon systems follow genome replication, usually without infectious particles.)
Assay [3] in a line: Pseudomonas biofilm growth suppression – PAO1 strain, BacTiter-Glo luminescence, LB-PBS, primary screen (AID 1144). To be noted: P. aeruginosa PAO1 biofilm, 12 h, higher = more signal.
A short description of assay [4]: basal CRE-LacZ reporter activity in PC12 – cell-based, unstimulated, primary screen (AID 1145). To be noted: no forskolin, luminescence, 4.5 h, higher = more signal, called active from +8 up or from −8 down.
Assay [5] in a line: forskolin-driven CRE-LacZ activity in PC12 – cell-based, CRE-LacZ reporter, forskolin-stimulated, primary screen (AID 1146).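 Also: PC12 cells with 6xCRE LacZ reporter stimulated by forskolin 10 µM; beta-galactosidase reporter signal reflecting CREB driven transcription.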 To be noted: luminescence, 4.5 h, higher = more signal, called active from +8 up or from −8 down.
The target of assay [6] is Streptavidin (Streptomyces avidinii) (UniProt P22629). Put plainly: compounds binding control protein streptavidin – biophysical, small-molecule microarray, 635/667 nm fluorescence, artefact control for SMM compound annotation, primary screen (AID 1147).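 Also: signal reflects streptavidin binding to arrayed compounds as a control protein.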 To be noted: higher = more signal.
Assay [7] is described as follows: probe aInhba binding on compound microarray – biochemical, small-molecule microarray, 635/667 nm fluorescence, primary screen (AID 1148).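 Also: score merges 667nm spot fluorescence with signal-to-noise for antibody binding to printed compounds.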 To be noted: higher = more signal.
For assay [8], the target named is Torsin-1A (Homo sapiens) (UniProt O14656). Nature of the assay: TOR1A wild-type binding on microarray – cell lysate, small-molecule microarray, lysate, 635/667 nm, primary screen (AID 1149). To be noted: COS7 hTOR1A-WT lysate, 635 nm fluorescence, higher = more signal.
Assay [9] shares this target. Put plainly: torsin A mutant lysate binding on microarrays – cell lysate, small-molecule microarray, COS7 lysate, 635/667 nm fluorescence, primary screen (AID 1150).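 Also: score pools 667 nm emission and signal to noise measuring lysate protein binding.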 As to conditions: COS7 hTOR1A mutant lysate, 635 nm fluorescence, higher = more signal.
Assay [10] deals with Sonic hedgehog protein (Shh). Put plainly: Sonic hedgehog microarray binding compounds – biochemical, small-molecule microarray, 635/667 nm fluorescence, primary screen (AID 1151).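 Also: Shh protein binding to compounds spotted on small-molecule microarray slides; score combines spot fluorescence intensity with signal-to-noise across triplicate slides.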 As to conditions: 635 nm fluorescence, higher = more signal.

Structures are written as SMILES. Active and inactive are the calls of the source. Unless noted, no rule for the calls is given here.

Sequence of Streptavidin (Streptomyces avidinii) (P22629 whole entry, looked up): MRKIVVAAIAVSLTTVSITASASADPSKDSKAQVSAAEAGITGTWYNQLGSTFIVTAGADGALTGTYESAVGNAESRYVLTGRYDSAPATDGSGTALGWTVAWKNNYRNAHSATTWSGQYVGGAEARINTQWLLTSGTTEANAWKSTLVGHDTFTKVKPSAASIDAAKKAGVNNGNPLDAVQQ
Sequence of Torsin-1A (Homo sapiens) (O14656 whole entry, looked up): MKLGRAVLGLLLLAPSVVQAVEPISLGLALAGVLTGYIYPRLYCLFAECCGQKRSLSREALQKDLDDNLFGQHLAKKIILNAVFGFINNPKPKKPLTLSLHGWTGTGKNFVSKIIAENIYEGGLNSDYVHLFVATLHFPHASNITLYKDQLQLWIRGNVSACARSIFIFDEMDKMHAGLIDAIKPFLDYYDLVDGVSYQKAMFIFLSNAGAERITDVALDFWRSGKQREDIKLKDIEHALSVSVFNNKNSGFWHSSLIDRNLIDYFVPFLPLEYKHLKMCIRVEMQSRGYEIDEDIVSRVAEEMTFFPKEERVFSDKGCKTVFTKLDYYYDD

In the case of `COCCOC(=O)N1C(=O)[C@@]2(c3cc(C#CCCO)ccc31)[C@H](C(=O)Nc1nc3ccccc3s1)[C@H]1C(=O)O[C@H](c3ccccc3)[C@H](c3ccccc3)N1[C@@H]2c1ccc(OCCO)cc1`, the composite z-score in [1] was found to be 0.281; in assay [6], 1.06; in assay [7], 0.138; in [8], 0.367; in assay [9], 1.42; in assay [10], 1.56. Besides, the z-score in assay [2] is -0.224 (inactive); in assay [3], -1.05 (inactive); in [4], -1.14 (inactive); in assay [5], -0.432 (inactive).

Turning to `C[C@@]1([C@@H](NC(=O)c2ccccc2)c2ccc(-c3ccccc3)cc2)C[C@H]1C1CCCCC1`, the composite z-score in [1] is 0.367; in assay [6], 1.1; in assay [7], 0.333; in assay [8], 0.0627; in assay [9], -0.0293; in assay [10], -1.1. Also, the z-score in [2] was 0.147 (inactive); in [3], -0.232 (inactive); in assay [4], 0.201 (inactive); in assay [5], 0.957 (inactive).

As to `CCCCC(=C=CC[C@@H](O)c1ccccc1OCCO)CCO`, the composite z-score in assay [1] is -0.235; in assay [6] it was -0.488; in [7], 0.0173; in assay [8], -0.873; in assay [9] it was 0.286; in assay [10], 0.134. In addition, the z-score in assay [2] was -0.717 (inactive); in assay [3] it was -0.0652 (inactive); in [4], 17.8 (active); in assay [5], 0.905 (inactive).

Regarding `COC(=O)[C@@]1(Cc2ccc(OC)cc2)[C@H]2c3cc(C(=O)N(C)C)n(CCN4CNCC4=O)c3C[C@H]2CN1C(=O)c1ccccc1`, the composite z-score in assay [1] was 0.0523; in [6] it was 0.494; in assay [7], -0.0736; in assay [8], -0.322; in [9] it was -0.502; in assay [10], -2.07. Moreover, the z-score in [2] is -0.582 (inactive); in assay [3] it was 0.726 (inactive); in assay [4], -0.754 (inactive); in [5] it was -0.403 (inactive).

For the compound `CC1CC/C=C\[C@H]2OC34C=CCN(c5ccc(Cl)cc5)C(=O)[C@H]3N(CCO)C(=O)[C@]4(C)C2C(=O)O1` (stereo not given in full), the composite z-score in assay [1] was -0.642; in [6], -0.561; in assay [7], -0.128; in assay [8] it was -0.433; in assay [9], -1.01; in assay [10], -0.317. Moreover, the z-score in assay [2] was -0.901 (inactive); in [3], 0.43 (inactive); in assay [4], 0.87 (inactive); in assay [5] it was -0.217 (inactive).

With `COC(=O)[C@@]1(Cc2ccc(F)cc2)[C@H]2c3cc(C(=O)N4CCCC4)n(Cc4cc(C)n(C)n4)c3C[C@H]2CN1C(=O)c1ccccc1`, the composite z-score in assay [1] was 0.639; in [6] it was 1.65; in assay [7] it was 0.32; in assay [8] it was 0.0304; in [9], 1.04; in [10], -1.06. The z-score in assay [2] was -2 (inactive); in [3], -0.132 (inactive); in [4], 0.583 (inactive); in assay [5] it was 0.989 (inactive).

Regarding `C=CC[C@@]1(C(=O)NCc2ccccc2)N=C(c2ccc(OCCCO)cc2)O[C@@H]1c1ccccc1N=[N+]=[N-]`, the composite z-score in assay [1] was 0.465; in assay [6] it was 1.15; in [7], 0.174; in [8] it was 1.23; in [9] it was 0.762; in assay [10], -0.245. Further, the z-score in assay [2] is -2.73 (inactive); in assay [3], -0.291 (inactive); in [4], 3.85 (inactive); in assay [5] it was 0.34 (inactive).

`COC(=O)[C@@]1(Cc2ccccc2)[C@H]2c3cc(C(=O)N4CCCC4)n(CC4CC4)c3C[C@H]2CN1C(=O)c1ccccc1`: the composite z-score in assay [1] is 0.918; in [6], 0.907; in assay [7], 1.06; in [8], 0.256; in assay [9], 0.0577; in assay [10], -0.151. Besides, the z-score in assay [2] was -3.64 (inactive); in [3] it was 0.798 (inactive); in assay [4], 0.587 (inactive); in assay [5], 0.847 (inactive).

On to `CCCCc1cn(C[C@H](Cc2ccccc2)NC(=O)N[C@H](CO)CCc2oc(C(C)=O)c(C(=O)OC)c2C(=O)OC)nn1`, for which the composite z-score in [1] was 0.276; in assay [6], 0.881; in assay [7] it was -0.0448; in assay [8] it was 0.992; in assay [9], 0.454; in [10], 1.99. The z-score in assay [2] is -2.8 (inactive); in [3], -1.09 (inactive); in [4], 1.02 (inactive); in assay [5], 0.549 (inactive).

`O=C1c2ccccc2[C@@]2(Cc3ccccc3N(CCN3CCOCC3)C2=O)[C@H](c2ccc(CO)cc2)N1Cc1ccccc1`: the composite z-score in assay [1] is -0.465; in assay [6], -0.383; in [7] it was -0.231; in assay [8] it was 0.437; in assay [9], 0.456; in assay [10] it was -0.613. Also, the z-score was -1.24 (inactive) in assay [2], -1.33 (inactive) in assay [3], 0.208 (inactive) in [4] and -0.297 (inactive) in assay [5].

Take `C=CC[C@@]1(C(=O)N(C)C)N=C(c2ccc(OCCCO)cc2)O[C@@H]1c1ccccc1N=[N+]=[N-]`: the composite z-score worked out at 0.554 in assay [1]; 1.28 in assay [6]; 0.274 in assay [7]; 0.722 in assay [8]; 1.03 in assay [9]; 0.264 in [10]. Moreover, the z-score in assay [2] is -2.25 (inactive); in assay [3] it was 0.557 (inactive); in assay [4], 0.227 (inactive); in assay [5] it was -0.825 (inactive).

Turning to `CC(C)(C)OC(=O)CC[C@]12N=C(c3ccc(OCCCO)cc3)O[C@H]1c1ccccc1N(CCS(=O)(=O)c1ccccc1)C2=O`, the composite z-score in [1] is 0.628; in assay [6] it was 0.579; in assay [7], 0.0785; in assay [8], 0.698; in [9] it was 0.811; in assay [10], 1.2. The z-score in assay [2] was -2.91 (inactive); in [3], -0.556 (inactive); in [4], 3.64 (inactive); in [5] it was -1.42 (inactive).

`C=CCN1C(=O)[C@]2(O[C@H](CCO)[C@@H]([Si](C)(C)c3ccc(OC)cc3)[C@@H]2C)c2cc(N3C(=O)c4cccc5cccc3c45)ccc21`: the composite z-score in assay [1] is -0.0476; in assay [6], 0.487; in assay [7], 0.0214; in assay [8] it was 1.13; in assay [9] it was 0.0015; in assay [10], 1.84. Besides, the z-score in assay [2] is -7.91 (inactive); in [3], 0.00752 (inactive); in [4] it was 23.5 (active); in assay [5] it was -2.47 (inactive).

(Values after PubChem BioAssay.)
